In all, about 52,000 compounds went through this assay and about 1,700 (3.3%) were called active. This is one part of a sample in which actives are shown more often than they occur. Values without a mark were called inactive. Rule as the data show it: active = survival mostly below about 52% (no sharp cut-off); inactive = mostly above about 56%.
Each compound was assayed on Wild type (assay: S. aureus survival, RN4220 and DeltatarO strains – OD600, teichoic acid synthesis inhibitors, primary screen (AID 463173)). Settings: S. aureus RN4220 wild type/DeltatarO growth, OD600, 18 h, hits give low values, screened at 18.75 µg/mL (by protocol).

Compound | survival
CC(C)(C)c1ccc(OCCCC(=O)N2CCOCC2)cc1 | 102%
CCOc1ccc(NC(=O)CSc2nc3ccccc3nc2N2CCOCC2)cc1 | 112%
COc1ccc2nc3oc(C(=O)NCc4ccccc4OC)cc3cc2c1 | 88%
Cc1ccc(Nc2c(-c3ccccc3O)nc3ccc(Br)cn23)cc1 | 101%
CCOc1ccc(N(C)C(=O)C2CCN(S(=O)(=O)c3c(C)noc3/C=C/c3ccc(C)cc3)CC2)cc1 | 153%
COc1ccc(CCNc2nc(-c3ccc(Cl)cc3)cc(C(F)(F)F)n2)cc1OC | 18% (active)
CC(C)(C)OC(=O)N1CCC2(CC1)C(C#N)=C(N)OC1=C2C(=O)CCC1 | 104%
Cc1oc(-c2ccccc2)nc1CNC(=O)NC1CCCCC1 | 72%
O=C1CCCc2cc(S(=O)(=O)NCC3CCC(C(=O)NCc4ccc(F)cc4)CC3)ccc2N1 (configuration not stated) | 93%
CCOC(=O)Cn1c(=O)n(-c2ccccc2OC)c2nc(-c3ccccc3)nc(C(N)=O)c21 | -3% (active)
Cc1ccccc1-c1nnc(NC(=O)CC(C)C)s1 | 116%
Cc1ccc(SCc2nc(-c3ccc(C(=O)NCCc4ccc(Cl)cc4)cc3)oc2C)cc1 | -4% (active)
COc1ccc2c(c1)c1c(c(=O)n(-c3cccc(Cl)c3)c(=O)n1CC(=O)N1CCCC1)n2C | 73%
COc1ccc(C(CC(=O)Nc2cccc(C)c2C)N2Cc3ccccc3C2=O)cc1 (configuration not stated) | 68%
CC(=O)N1c2c(cc(Br)cc2S(=O)(=O)Nc2ccc(OC(F)(F)F)cc2)CC1C (configuration not stated) | 105%
COc1cccc(Nc2cc(-c3ccccc3)nc(C)n2)c1 | 49%
CCCn1c(=O)c2sccc2n2c(CCCC(=O)N3CCN(c4ccc(OC)cc4)CC3)nnc12 | 99%
COc1ccc(-c2n[nH]c3c2C(c2ccc(Cl)cc2Cl)NC3=O)cc1 (configuration not stated) | 0% (active)
Cc1ccc(Cn2c(Cc3ccccc3)nc3ccccc32)cc1 | -1% (active)
CCCCn1cc(S(=O)(=O)c2cc(C)ccc2C)c(=O)c2cc(F)c(F)cc21 | 83%
O=C(CSc1nc(-c2ccc(F)cc2)[nH]c1-c1ccccc1)Nc1ccccc1 | 70%
Cn1cc(CN(C(=O)Nc2ccc(Cl)c(Cl)c2)C2CCCCC2)c2ccccc21 | 60%

Compound | survival
CCOc1ccc(-c2nc(CSCC(=O)NCc3ccc(C)cc3)c(C)o2)cc1 | 73%
O=C(CSc1ccc2ccccc2n1)Nc1nsc(-c2ccc(Cl)cc2)n1 | 68%
Cc1ccc(-c2noc(CN(C(=O)c3ccc(C(C)(C)C)cc3)C(C)C)n2)cc1 | -1% (active)
Cc1nc2nc(SCC(=O)NCc3ccccc3)nn2c(C)c1Cc1ccccc1Cl | 128%
Cc1ccc(CNC(=O)C2(c3cccs3)CCOCC2)cc1 | 69%
COc1ccc(-c2cc(C(=O)Nc3cccnc3Cl)no2)cc1OC | 140%
CC1CCCN(S(=O)(=O)c2ccc(N)cc2)C1 (configuration not stated) | 109%
Cc1c(Cl)ccc2sc(N3CCN(C(=O)CCS(=O)(=O)c4ccc(F)cc4)CC3)nc12 | -3% (active)
O=S(=O)(c1ccc(Br)cc1)N1CCn2cccc2C1c1ccc(Br)cc1 (configuration not stated) | 65%
CCN1CCN(c2c(S(=O)(=O)c3ccc(Cl)cc3)cnc3ccccc23)CC1 | 82%
CC1CCN(C(=O)c2cccc(Cl)c2)CC1 | 112%
Cc1sc2c(c1C)c(=O)n(CCc1ccccc1)c(=O)n2Cc1ccc(F)cc1 | 50%
CCS(=O)(=O)NCCc1sc2nc(-c3ccc(OC)cc3)nn2c1C | 71%
COc1ccc(OC)c(C2N=C(N)Nc3nc4ccccc4n32)c1 (configuration not stated) | 72%
Cc1ccc2c(c1)-c1ncc(C(=O)c3cc(Br)ccc3O)cc1CO2 | 56%
CCCOc1ccc(C2C(=O)N(C3CCCCCC3)CC(=O)N2CCC2=CCCCC2)cc1OC (configuration not stated) | 123%
CCOC(=O)c1cnc2ccc(C(=O)OC)cc2c1Nc1ccc(N2CCOCC2)cc1 | 115%
CCOC(=O)c1cnc2ccc(OCC)cc2c1Nc1cc(Cl)c(OC)cc1OC | 60%
COC(=O)c1ccc(CSc2nc3c([nH]c4ccccc43)c(=O)n2-c2cccc(Cl)c2)o1 | 71%
CC1CCCN(C(=O)c2cc3c(Cl)nc4ccccc4c3s2)C1 (configuration not stated) | -2% (active)
N=C1SCC(=O)N1c1ccc(Cl)cc1 | 124%
Cc1ccc(CNC(=O)CN2N=C(c3ccc(C)cc3)CCC2=O)cc1 | 80%

Compound | survival
Cc1nn(-c2ccccc2)c2sc(C(=O)Nc3ccccc3Br)cc12 | 7% (active)
COC(=O)c1ccccc1NC(=O)Cn1c(=O)n(-c2cccc(OC)c2)c(=O)c2c(C)c(C(=O)N(C)C)sc21 | 121%
Cc1nc(N2CCOCC2)c2c(C(=O)Nc3cccc(C(F)(F)F)c3)c(C)oc2n1 | 78%
CCCn1c2ccccc2c2cnn(CC(=O)N3CCC(C)CC3)c(=O)c21 | 67%
Cc1ccc(CCNC(=O)Cn2ncc3c([nH]c4ccc(C)cc43)c2=O)cc1 | 131%
Oc1c(C(c2ccc(F)cc2)N2CCN(Cc3ccccc3)CC2)sc2nc(-c3ccco3)nn12 (configuration not stated) | 89%
O=C(Nc1c(Cl)cccc1Cl)c1cc(-c2ccc3c(c2)OCO3)on1 | 82%
Nc1nn(-c2ccccc2)nc1C(=O)OCc1ccc(Cl)cc1 | 59%
CCOc1nc(-c2ccccc2)ccc1-c1noc(-c2ccc(C)cc2)n1 | 109%
CCc1ccc2nc(N3CCCC3)c(C#N)cc2c1 | 108%
O=c1c(NCc2ccccc2Cl)nccn1-c1ccccc1 | -1% (active)
Cc1cccc(CNC(=O)c2ccc3oc(=O)n(Cc4ccccc4)c3c2)c1 | 60%
O=C(NCC1CCCO1)C1CC(=O)N(c2ccccc2)C1 (configuration not stated) | 123%
Cc1csc2nc(COC(=O)c3cccc(NC(=O)c4cccc(Cl)c4)c3)cc(=O)n12 | -1% (active)
Cc1nn(-c2ccccc2)c(OC(=O)C(C)C)c1Sc1ccc(Cl)cc1 | 39%
COC(=O)c1c(NC(=O)c2cc3nc(-c4ccc(Br)cc4)cc(C(F)(F)F)n3n2)sc2c1CCCC2 | 82%
CC(=O)Nc1ccc(C2Nc3c(C)cc(C)cc3-c3cc(C)nn32)cc1 (configuration not stated) | 141%
COc1ccc(CN2C(=O)N(c3cccc(C)c3)C(=O)C2CC(=O)Nc2ccc(F)cc2)cc1OC (configuration not stated) | 73%
CCOc1ccc(C(=O)Nc2nnc(SCc3cc(=O)n4ccccc4n3)s2)cc1 | 69%
CCN(CC)CCNC(=O)c1ccc2c(c1)NC(=O)C(CS(=O)(=O)Cc1cccc(Br)c1)N2 (configuration not stated) | 134%
Cc1ccc(C(=O)N2CCC(C)CC2)cc1NC(=O)c1nsc2ccccc12 | 80%
COc1ccccc1CNC(=O)Cn1ncn2c(cc3sccc32)c1=O | 76%

Compound | survival
CCN(CC)S(=O)(=O)c1ccc(S(=O)(=O)NCc2ccc3c(c2)OCO3)cc1 | 108%
O=C(Nc1sc2c(c1C(=O)N1CCCCC1)CCCC2)c1ccccc1Cl | 75%
CC1CCc2c(sc3nnn(Cc4ccc(F)cc4)c(=O)c23)C1 (configuration not stated) | 1% (active)
Nn1cnnc1SCC(=O)N(C1CCCCC1)C1CCCCC1 | 107%
CCCCN(C)C(=O)CSc1nc2ccccc2nc1Cc1ccc(C)cc1 | 0% (active)
Cc1ccc(NS(=O)(=O)c2ccc3nc(-c4ccccc4)[nH]c3c2)cc1Cl | 1% (active)
CCOC(=O)c1c(Nc2ccc(OCC)cc2)nnc(-c2ccccc2)c1-c1ccccc1 | 2% (active)
CCCn1cnc2cc(NCc3ccc(OC)cc3OC)ccc21 | 63%
COc1ccc(NC(=O)c2c(NCc3cccs3)sc3c2CCCC3)cc1 | 80%
CCn1c(=O)cc(SCC(=O)NCc2cccc(Cl)c2)c2ccccc21 | 60%
CCOC(=O)c1ccc(CN(Cc2ccc(F)cc2)S(=O)(=O)c2ccc(F)cc2)cc1 | 68%
COc1ccc(S(=O)(=O)n2nc(C)c(S(=O)(=O)N3CCC(C)CC3)c2C)cc1OC | 81%
COc1ccc(CCNC(c2ccc(F)cc2)c2nnc(-c3ccccc3Cl)o2)cc1OC (configuration not stated) | 49%
Cc1nc(SCc2ccc(Cl)cc2)c(C#N)c(C)c1Cl | 32%
CCOC(=O)c1cnc2ccc(Cl)cc2c1Nc1ccc(OCC)cc1 | -3% (active)
Cc1cccc(N(C)S(=O)(=O)c2cc3c(cc2Cl)NC(=O)CO3)c1 | 75%
CCCN(Cc1cccs1)C(=O)Nc1ccc(Br)cc1F | 76%
COc1ccc(C2=NS(=O)(=O)N(C)C(C(=O)Nc3cc(C)ccc3O)=C2)cc1OC | 69%
CCc1cccc(NC(c2nnc(-c3ccccc3)o2)c2ccc(F)cc2Cl)c1 (configuration not stated) | 70%
Cc1ccc(-c2nnc(SCc3ccccc3C#N)o2)cc1 | 66%
O=C(Cn1c(=O)nc(-c2ccccc2)c2cc(Cl)ccc21)NCCc1ccccc1 | 69%

From PubChem BioAssay AID463173 (ICCB-Longwood Screening Facility, Harvard Medical School, 2010)
